In PubChem BioAssay (Tox21):
Several values for one entry are separate records, joined by “and”; a condition that tells them apart may be missing. Identical values can stand only once. Inconclusive results are not listed. Activity calls are given as the source filed them. Calls come from the whole dose curve; as a rule, active = well fitted activation curve with a large enough effect in the repeat runs; inconclusive = weak or mixed curves; inactive = no such curve, though single readings can be large or run the other way.

biological target: Aryl hydrocarbon receptor (Homo sapiens) (UniProt P35869); assay: qHTS assay to identify small molecule that activate the aryl hydrocarbon receptor (AhR) signaling pathway (AID 743085); conditions: HepG2 AhR-luc (HG2L7.5c1), luciferase, 24 h; series mostly up to 70.3 µM; activation: at the top concentration; note: nearly all actives have a fitted effect of over 15% in size;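 for activation: HG2L7.5c1 human HepG2 liver cells with stably integrated DRE-driven firefly reporter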
Sequence (P35869 whole entry, looked up): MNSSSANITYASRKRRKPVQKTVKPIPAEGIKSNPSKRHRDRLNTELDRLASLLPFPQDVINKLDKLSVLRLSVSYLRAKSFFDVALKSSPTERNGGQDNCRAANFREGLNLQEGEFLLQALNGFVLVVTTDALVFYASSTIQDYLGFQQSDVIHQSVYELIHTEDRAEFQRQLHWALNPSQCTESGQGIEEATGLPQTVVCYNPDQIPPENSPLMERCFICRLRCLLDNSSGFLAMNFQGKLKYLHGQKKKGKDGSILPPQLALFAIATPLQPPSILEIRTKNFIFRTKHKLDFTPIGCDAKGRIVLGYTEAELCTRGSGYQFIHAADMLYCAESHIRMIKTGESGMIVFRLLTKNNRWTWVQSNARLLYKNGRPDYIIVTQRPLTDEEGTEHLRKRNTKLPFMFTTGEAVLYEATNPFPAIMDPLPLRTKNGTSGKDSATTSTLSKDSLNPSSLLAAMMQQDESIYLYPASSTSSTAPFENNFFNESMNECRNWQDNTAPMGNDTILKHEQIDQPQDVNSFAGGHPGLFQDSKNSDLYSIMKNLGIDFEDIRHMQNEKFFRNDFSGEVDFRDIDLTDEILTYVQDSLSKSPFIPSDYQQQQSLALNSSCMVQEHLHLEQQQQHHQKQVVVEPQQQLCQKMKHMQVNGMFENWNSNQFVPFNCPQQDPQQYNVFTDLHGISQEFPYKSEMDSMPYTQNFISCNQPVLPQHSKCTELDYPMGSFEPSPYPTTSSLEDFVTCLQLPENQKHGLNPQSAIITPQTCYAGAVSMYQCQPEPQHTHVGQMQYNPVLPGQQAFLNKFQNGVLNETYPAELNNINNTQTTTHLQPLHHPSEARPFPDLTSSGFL
Excerpt: U.S. Tox21 Program National Center for Advancing Translational Sciences [NCATS] NIH Chemical Genomics Center [NCGC] U.S. Environmental Protection Agency [EPA] National Institutes of Environmental Health Sciences [NIEHS] National Toxicology Program [NTP] U.S. Food and Drug Administration [FDA] Tox21 Assay overview: The Aryl hydrocarbon Receptor (AhR), a member of the family of basic helix-loop-helix transcription factors, is crucial to adaptive responses to environmental changes. AhR mediates cellular responses to environmental pollutants such as aromatic hydrocarbons through induction of phase I and II enzymes but also interacts with other nuclear receptor signaling pathways. A cell based HepG2-AhR-luc assay (HG2L7.5c1 cell line, developed by Dr. Michael S. Denison, University of California at Davis, was used to assess the activation of AhR. HepG2 (human hepatocellular carcinoma) cells were stably transfected with an Ah receptor-responsive firefly luciferase reporter gene plasmid containing 20 dioxin responsive elements and luciferase reporter gene. Increased luciferase activity can be used to identify the compounds that induce AhR activation.
Tox21 Assay Protocol Summary: 4000 cells in 5 uL/well were dispensed into white wall/solid bottom 1536-well plates using a Multidrop Combi (Thermo Fisher Scientific Inc., Waltham, MA) dispenser. After the assay plates were incubated at 37C for 5 h, 23 nL of compound or DMSO vehicle was transferred to the assay plates by a pintool station (Kalypsys, San Diego, CA). The plates were incubated at 37C for 24 hr. After 1 ul/well of CellTiter-Fluor reagent (Promega, Madison, WI) was added into the assay plates using a Flying Reagent Dispenser (FRD) (Aurora Discovery, CA), the assay plates were incubated at 37C for 30 min. The fluorescence intensity in the plates was measured using a ViewLux plate reader (PerkinElmer, Shelton, CT), followed by the addition of 4 uL of ONE-Glo Luciferase Assay reagent (Promega) using an FRD (Aurora Discovery). After the assay plates were incubated at room temperature for 30 min, luminescence intensity was measured using a ViewLux plate reader (Perkin Elmer).
% is set by controls: 0 for no effect and ±100 for the full control effect; potency is the fitted concentration of half-maximal effect.

SMILES | Potency | activation
CCOc1cc(N)c(Cl)cc1C(=O)NCC1CN(Cc2ccc(F)cc2)CCO1 (stereo not given) | 0.266 µM (active) | 
CCCCCCCCCCOS(=O)(=O)O |  | -0.142% (inactive)
C/C=C(\C)C(=O)OCCC(C)CCC=C(C)C (stereo not given) |  | 3.24% (inactive)
CN(C(=O)C(Cl)Cl)c1ccc(OC(=O)c2ccco2)cc1 |  | 1.46% (inactive)
Cc1cc2nc3ccc(=[N+](C)C)cc-3sc2cc1N | 4.22 µM (active) | 
O=C(N[C@@H](c1ccccc1)[C@@H]1CCCCN1)c1cccc(C(F)(F)F)c1Cl |  | -8.87% (inactive)
CC(C)C(OC(=O)c1ccccc1)C(C)(C)COC(=O)c1ccccc1 (stereo not given) |  | 0.946% (inactive)
CCCCN(CCCC)CCCOC(=O)c1ccc(N)cc1 |  | 0.615% [at 32.5 µM] (inactive)
CCOC(=O)CC(=O)C(=O)OCC |  | -1.95% (inactive)
CC1(C)C2=CCCC(C)(C)[C@]23CC[C@H]1C3 |  | -0.706% (inactive)
COCCOC(=O)C1=C(C)NC(C)=C(C(=O)OC/C=C/c2ccccc2)C1c1cccc([N+](=O)[O-])c1 (stereo not given) | 0.944 µM (active) | 
CCCC1C(CC)=CC(CC)=CN1c1ccccc1 (stereo not given) |  | 3.16% (inactive)
COCc1c(C(C)C)nc(C(C)C)c(/C=C/[C@@H](O)C[C@@H](O)CC(=O)O)c1-c1ccc(F)cc1 |  | 3.38% (inactive)
CCOC(=O)/C=C/C(=O)O |  | -1.36% (inactive)
Cc1nc2ccccc2s1 |  | 0.387% [at 95 µM] (inactive)
CC(C)c1nnc2ccc(-c3ocnc3-c3cc(F)ccc3F)cn12 |  | -0.154% (inactive)
Cc1oncc1C(=O)Nc1ccc(C(F)(F)F)cc1 | 1.14 µM (active) and 21.7 µM (active) | 
CCc1nn(CCCN2CCN(c3cccc(Cl)c3)CC2)c(=O)n1CCOc1ccccc1 |  | -4.92% (inactive)
Cc1c(C(=O)NN2CCCCC2)nn(-c2ccc(Cl)cc2Cl)c1-c1ccc(Cl)cc1 |  | 0.26% (inactive)
O=c1[nH]c2ccc(S(=O)CCN3CCC(Cc4ccc(F)cc4)CC3)cc2o1 (stereo not given) |  | 4.61% (inactive)

SMILES | Potency | activation
CCC(Cc1ccccc1)(C(=O)c1ccc(N2CCOCC2)cc1)N(C)C (stereo not given) |  | 7.12% (inactive)
CO[C@H]1C=CO[C@@]2(C)Oc3c(C)c(O)c4c(O)c(c5c(c4c3C2=O)=NC2(CCN(CC(C)C)CC2)N=5)NC(=O)/C(C)=C\C=C/[C@H](C)[C@H](O)[C@@H](C)[C@@H](O)[C@@H](C)[C@H](OC(C)=O)[C@@H]1C | inactive | 
c1ccc(COCc2ccccc2)cc1 |  | 2.09% [at 95 µM] (inactive)
CC(C)CCCCCCOC(=O)CCCCC(=O)OCCCCCCC(C)C |  | -0.444% (inactive)
Cc1ccc(/C=N/n2c(-c3ccccc3)csc2=S)cc1 | 10.6 µM (active) | 
CCn1nc(C)c2c1C(=O)NCC(c1ccc(O)cc1)=N2 | 24.3 µM (active) | 
Cc1cnc(C)c(C)n1 |  | 0.37% [at 95 µM] (inactive)
Cc1ccnc2ccccc12 |  | 4.37% (inactive)
O=C(CCCN1CCN(c2ccc(F)cc2)CC1)NC1c2ccccc2CSc2ccccc21 (stereo not given) |  | 7.44% (inactive)
Fc1ccccc1[C@@H](F)COC1CCC(Nc2ncnc3[nH]ncc23)CC1 (stereo not given in full) |  | 0.284% (inactive)
CC(=O)[C@H]1CC[C@H]2[C@@H]3C[C@H](C)C4=CC(=O)CC[C@]4(C)[C@H]3[C@@H](O)C[C@]12C |  | 4.23% [at 32.5 µM] (inactive)
O=C(CS)OCCOC(=O)CS |  | -0.831% (inactive)
CCCCC/C(=C\c1ccccc1)CO |  | 0.264% [at 95 µM] (inactive)
NC(=O)N(O)[C@@H]1COc2cc(OCc3ccccc3)ccc21 |  | -0.473% (inactive)
CCCCCCCC/C=C\CCCCCCCC(=O)OC(CO)CO |  | 2.47% (inactive)
O=C(O)c1ccc(CO)o1 |  | 0.799% [at 95 µM] (inactive)
C1COCO1 |  | 5.24% (inactive)
COC(OC)(C(=O)c1ccccc1)c1ccccc1 |  | -1.19% (inactive)
CC(C)OCC1CO1 (stereo not given) |  | -0.0268% (inactive)
CCC(C(=O)OCCOCCN(CC)CC)c1ccccc1 (stereo not given) |  | 1.92% (inactive)
